Bioassay records deposited in PubChem by Broad Institute.
This is a sample that favours compounds with a hit; in the whole collection about 3.9% have one here.
Casp6 inh – blocks human caspase-6 cleavage activity. 350,000 compounds, 0.53% hits. purified caspase-6, Z-VEID-R110 cleavage fluorescence. P55212. inhibition, % at 12.5 µM;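 active = mean inhibition across replicates at least about 35%, with every replicate also reaching that limit, limit read from the data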
N-glyco inh – blocks N-linked glycosylation in D54 reporter cells. D54 ERlucT glycosylation luciferase reporter, 24 h; percent of 100 nM tunicamycin response. reporter increase, % at 12.5 µM. 360,000 compounds, 0.23% hits;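 active = mean luciferase reporter signal, scaled so untreated is 0 and the glycosylation-blocking control 100, at or above a set limit in every replicate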;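 also: luciferase carries N-glycosylation sites so blocking glycosylation raises the light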
NSD2 HMT inh – NSD2 (human) methyltransferase inhibition; inhibition, % at 12.5 µM; 310,000 compounds, 0.54% hits; NSD2 peptide methylation, AlphaScreen, 120 min; in the data active = inhibition above about 50%
CDK5 p35 inh – blocks human CDK5/p35 kinase activity; AID 488839; Q00535+Q15078; Recombinant CDK5/p35, ADP-Glo luminescence, 60 min; 330,000 compounds, 0.01% hits; inhibition, % at 10 µM;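 active = highest replicate inhibition of at least 50% and at least 75% of replicates reaching 50%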
Target sequence (Q00535 whole entry, looked up): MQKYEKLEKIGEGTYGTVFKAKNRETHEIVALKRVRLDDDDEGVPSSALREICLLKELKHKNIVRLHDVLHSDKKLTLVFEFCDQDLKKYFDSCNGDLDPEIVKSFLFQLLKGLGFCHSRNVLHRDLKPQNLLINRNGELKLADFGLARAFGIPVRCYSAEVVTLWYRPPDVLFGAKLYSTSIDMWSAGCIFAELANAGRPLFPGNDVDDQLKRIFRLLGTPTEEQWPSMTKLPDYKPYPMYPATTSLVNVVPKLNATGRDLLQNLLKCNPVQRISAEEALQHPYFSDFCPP
Target sequence (Q15078 whole entry, looked up): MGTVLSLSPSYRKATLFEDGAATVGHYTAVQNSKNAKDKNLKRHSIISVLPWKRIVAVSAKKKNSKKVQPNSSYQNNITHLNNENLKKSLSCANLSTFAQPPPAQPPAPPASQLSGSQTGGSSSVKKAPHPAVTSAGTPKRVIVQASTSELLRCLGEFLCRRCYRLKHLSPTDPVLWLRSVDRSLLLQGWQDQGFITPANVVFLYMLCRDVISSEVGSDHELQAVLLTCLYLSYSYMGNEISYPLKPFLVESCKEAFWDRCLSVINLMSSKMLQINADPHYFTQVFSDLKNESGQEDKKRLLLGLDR
ALR H2O2 inh – human ALR oxidase inhibition via reduced H2O2. purified ALR, DTT oxidation, H2O2 HRP-luminol luminescence. inhibition, % (concentration not given with the values). 290,000 compounds, 3.8% hits;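 active = mean replicate inhibition above about 79%, with every replicate also reaching it, limit read from the data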
Mot1-301 SUMO – inhibitors of SUMOylation pathway: yeast Mot1-301 growth rescue. S. cerevisiae Mot1-301 growth rescue, ATP luminescence, 38.5C; percent above DMSO median, 100 means doubled. growth rescue, % at 18.8 µM. 320,000 compounds, 1% hits;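 active = every valid replicate shows activation above 250% relative to neutral control wells; inactive = the rest, any valid replicate at or below 250%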
Numbers stand for hits; – = inactive; · = not tested or not shown.

SMILES	Casp6 inh	N-glyco inh	NSD2 HMT inh	CDK5 p35 inh	ALR H2O2 inh	Mot1-301 SUMO
C=CCn1c(SCc2nc3sc(C(=O)O)c(C)c3c(=O)[nH]2)nnc1-c1ccccc1	·	–	–	–	–	–
O=S(=O)(c1ccc(S(=O)(=O)N2CCN(C/C=C/c3ccccc3)CC2)cc1)N1CCCC1	·	–	–	–	–	294.8
Oc1ccc(/C=N/NC(=S)Nc2cccnc2)c(O)c1	·	–	–	–	·	–
Cn1c(-c2ccc(Br)cc2)cnc1NCc1cccnc1	·	–	–	–	–	–
C[C@@H]1CN([C@H](C)CO)C(=O)c2cc(/C=C/c3ccccc3)cnc2O[C@H]1CN(C)Cc1cncnc1	–	·	·	·	·	·
CCOC(=O)C1=C(C)N=c2sc(=Cc3cc(Cl)c(OCC(=O)O)c(Cl)c3)c(=O)n2C1c1cccc(OC)c1 (stereo unspecified)	38	–	·	·	·	·
COc1cc(/C=N/O)cc(Br)c1OCc1ccc(Cl)cc1	–	–	–	–	–	–
COc1ccc(NC(=O)Nc2ccc3c(c2)C(=O)N([C@H](C)CO)C[C@H](C)[C@H](CN(C)S(=O)(=O)c2ccc(C)cc2)OCCCC[C@@H](C)O3)cc1	–	·	·	·	·	·
Cc1cc(-c2ccc(C)c(S(=O)(=O)N3CCN(c4ccc([N+](=O)[O-])cc4)CC3)c2)on1	–	–	–	–	–	–
C[C@H]1CN([C@@H](C)CO)C(=O)c2cccc(NC(=O)C3CCOCC3)c2O[C@H]1CN(C)C(=O)Nc1ccc(C(F)(F)F)cc1	–	·	·	·	·	·
CC(=O)N[C@@H]1CC[C@@H](CCNC(=O)C2CCCCC2)O[C@H]1CO	–	·	·	·	·	·
CN(C)CCNC(=O)c1ccc(CS(=O)(=O)c2c(Cl)cccc2Cl)o1	–	–	·	–	–	–
Nc1cc(C(F)(F)F)ccc1NCCc1ccccn1	–	–	–	–	98.2	–
COc1ccc(Cl)cc1NC(=S)N1CCN(C(=O)c2ccco2)CC1	·	–	–	–	–	357
O=C(CCc1ccccn1)N1CCCC(Nc2ccc(F)cc2)C1 (stereo unspecified)	–	–	–	·	99	–
Cc1ccc(-c2ccc3c(c2)O[C@@H](CN(C)CC2CC2)[C@@H](C)CN([C@@H](C)CO)S3(=O)=O)cc1	–	·	·	·	·	·
CN(C)c1ccc(-n2cc3c(=O)n(C)c(=O)n(C)c3c2)cc1	·	–	–	–	99	–
CO[C@@H]1CN(C)C(=O)c2ccc(NC(=O)C3CCCC3)cc2OC[C@@H](C)N(CC2CC2)C[C@H]1C	–	·	·	·	·	·
Cc1ccc2oc(=O)c(/C=C(\O)c3ccccc3)nc2c1	–	–	–	–	98	–
O=C(C[C@H]1C=C[C@@H](NC(=O)CN2CCOCC2)[C@H](CO)O1)NCCc1ccncc1	–	·	·	·	·	·
Cc1ccc(-c2nc(CS(=O)(=O)CC(=O)N3CCOCC3)c(C)o2)cc1	–	–	–	·	–	–
C[C@H](CO)N1C[C@H](C)[C@H](CN(C)S(=O)(=O)c2ccccc2)Oc2c(NC(=O)c3nc4ccccc4s3)cccc2C1=O	–	·	·	·	·	·
CN(C)c1ccc(NC(=O)C2CCCN(S(=O)(=O)c3ccccc3)C2)cc1 (stereo unspecified)	–	–	–	–	99.5	–
Cc1ccc(NC(=O)CSc2nc(=O)n(CCCN3CCOCC3)c3c2CCCC3)cc1F	–	–	–	–	97.5	–
O=[N+]([O-])c1ccc(O)c2ncccc12	63.5	–	·	–	·	–
SMILES	Casp6 inh	N-glyco inh	NSD2 HMT inh	CDK5 p35 inh	ALR H2O2 inh	Mot1-301 SUMO
CC(=O)Nc1ccccc1C(=O)C(=O)Nc1cccc(C(=O)NCC2CCCO2)c1 (stereo unspecified)	–	–	·	–	–	–
Nc1ccc(C(=O)N/N=C/c2cn(Cc3ccc(F)cc3)c3ccccc23)cc1	73.2	–	–	–	–	–
c1ccc2c(c1)nc(N1CCOCC1)c1c3ccccc3[nH]c21	–	39	–	–	–	–
CCCS(=O)(=O)N1CCN=C1SCc1cccc2ccccc12	–	–	–	–	99	–
COc1ccc(C(=O)O)cc1S(=O)(=O)Nc1cc(S(=O)(=O)Nc2ccc(C)c(Cl)c2)ccc1Cl	·	·	–	·	·	·
CCCNC(=O)C[C@H]1CC[C@@H]2[C@H](COC[C@H](O)CN2C(=O)c2ccc(F)cc2)O1	–	·	·	·	·	·
C[C@H](CO)N1C[C@H](C)[C@@H](CN(C)C(=O)c2cnccn2)Oc2ncc(C#CCN(C)C)cc2C1=O	–	·	·	·	·	·
CC1(C)N([O-])c2cc([N+](=O)[O-])ccc2[N+]1=O	37.9	·	85.3	·	–	–
COc1ccc(NC(=O)N(C)C[C@H]2Oc3c(NC(=O)c4ccncc4)cccc3C(=O)N([C@@H](C)CO)C[C@H]2C)cc1	–	·	·	·	·	·
